The whole screen tested about 420,000 compounds, of which about 64,000 (15%) were called active. About 27% were inconclusive and are not listed. Calls follow the shape of the dose curve; as a rule, active = well fitted inhibition curve with a large enough effect; inconclusive = small, poorly fitted or top-dose-only effect; inactive = flat fitted curve, though single readings scatter. A selection follows.
test: qHTS for Inhibitors of human tyrosyl-DNA phosphodiesterase 1 (TDP1): qHTS in cells in absence of CPT; conditions: DT40 Tdp1-/- hTDP1 cells, no CPT, ATP luminescence, 48 h; activity change, negative = growth inhibition: at 46.2 µM (top of the series); also: nearly all actives have a fitted effect of over 55% in size
In short: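 Chicken DT40 Tdp1-/- cells stably complemented with human TDP1 were seeded at 400 cells/well with DMSO in place of 20 nM camptothecin. After compound pinning, cells grew at least 48 hr at 37 °C; viability read by CellTiter-Glo luminescence.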
% is scaled to controls: 0 for no effect and ±100 for the full control effect; potency is read from the fitted curve at half-maximal effect.

Compound	activity change, negative = growth inhibition	Potency
CC1(C)C(=O)C2(CCCCC2)C(=O)OC1c1cccs1 (stereo not drawn)	-15.1% (inactive)	–
NC(=O)C1CC=CCC1C(=O)OCC(Cl)=C(Cl)Cl (stereo not drawn)	4.67% (inactive)	–
COc1ccc(NC(=O)NNC(=O)COc2cc(C)c(Cl)c(C)c2)c(OC)c1	-9% (inactive)	–
CN(C)C(=O)N1CCNCC1	1.26% (inactive)	–
CC1(C)CC(=O)c2cc(OCC(=O)NCC3CCCO3)ccc2O1 (stereo not drawn)	-13.3% (inactive)	–
Cc1ccc(NS(=O)(=O)c2cccs2)cc1S(=O)(=O)N1CCCCCC1	-28.3% (inactive)	–
CC1CCN(S(=O)(=O)c2ccc(S(=O)(=O)NCc3ccco3)cc2)CC1	-18.4% (inactive)	–
Cn1cc(C(=O)NCc2ccccc2F)cn1	-12.8% (inactive)	–
CCCCn1nc(C(=O)OCC(=O)Nc2sccc2C(N)=O)c2ccccc2c1=O	-22.1% (inactive)	–
COc1ccc(Nc2cc(C(=O)NCCCN(C)c3ccccc3)c3ccccc3n2)c(OC)c1	–	11.6 µM (active)
Cc1ccc(NC(=O)COC(=O)CNC(=O)c2ccc(Cl)cc2Cl)cc1S(=O)(=O)N1CCOCC1	1.87% (inactive)	–
CCOC(=O)N1CCN(S(=O)(=O)c2cc3c(cc2C)NC(=O)CO3)CC1	-22.2% (inactive)	–
O=C(c1ccc(N2CCCC2=O)cc1)N1CCN(c2ccc(C(F)(F)F)cc2[N+](=O)[O-])CC1	–	2.31 µM (active)
COC(=O)C1=C(C(=O)OC)[C@@H]2N(C)c3ccccc3[C@@]23C[C@@H](C(=O)OC)N(C(=O)c2ccco2)C3=N1	-11.6% (inactive)	–
CC(=O)c1ccc(NC(=O)CSc2nnc(NC(=O)Nc3ccccc3)s2)cc1	-28.6% (inactive)	–
CC(CCn1cccn1)NC(=O)CCc1nnc(CCc2ccccc2)o1 (stereo not drawn)	13.7% (inactive)	–
Oc1ccc(-c2cccc(-c3ccc(O)cc3)c2)cc1	6.67% (inactive)	–
COc1ccccc1C(=O)NCC(=O)OCC(=O)NNC(=O)c1ccc(Br)cc1	-3.83% (inactive)	–
CCN(CC)c1ccc(/C=N/NC(=O)CNC(=O)c2cccs2)cc1	-28% (inactive)	–
Cc1cccnc1NC(=O)c1cccc(S(=O)(=O)N2CCN(c3ccc(F)cc3)CC2)c1	–	16.4 µM (active)
CNC(=O)C1CCN(S(=O)(=O)c2c(C)noc2/C=C/c2cccc(C)c2)CC1	-2.36% (inactive)	–
CCOC(=O)[C@H](CCc1ccccc1)N[C@@H](C)C(=O)N1CC2(C[C@H]1C(=O)O)SCCS2	-5.18% (inactive)	–
CCc1nc2sc3c(Cl)ncnc3c2c2c1CCCC2	16.2% (inactive)	–
Cc1cc(C)c(NC(=O)C[N+](C)(C)CC(O)COc2cccc3ccccc23)c(C)c1 (stereo not drawn)	–	18.4 µM (active)
CC(C)C(c1nnnn1CCc1ccccc1)N1CCN(C(=O)c2ccco2)CC1 (stereo not drawn)	-16% (inactive)	–
CCN(CC)CCCC(C)n1c2nc(=O)[nH]c(=O)c-2nc2cc(Cl)ccc21 (stereo not drawn)	–	8.2 µM (active)

Compound	activity change, negative = growth inhibition	Potency
Cc1ccc(C)c(NC(=O)C2CCCN(S(=O)(=O)c3cn(C)cn3)C2)c1 (stereo not drawn)	-3.78% (inactive)	–
CCCCn1c(N)c(N(CC(C)C)C(=O)c2ccc(Br)o2)c(=O)[nH]c1=O	-34.5% (inactive)	–
CCOC(=O)CN1C(=O)C(O)(CC(=O)c2ccccn2)c2ccccc21 (stereo not drawn)	–	4.11 µM (active)
CN(C)c1nc(=Nc2cccc(Cl)c2)ss1	–	0.206 µM (active)
Cc1ccc(S(=O)(=O)N(C)C2(C)CCS(=O)(=O)C2)cc1 (stereo not drawn)	-11.5% (inactive)	–
O=C(CN1C(=O)CSC1=O)N1CCCC(Nc2ccc(F)cc2)C1 (stereo not drawn)	-4.21% (inactive)	–
CCN1CCN(C(=O)Cn2nc(C)n3c(cc4c(OC)cccc43)c2=O)CC1	-9.41% (inactive)	–
CCOc1ccccc1NC(=O)C1CCC(CNc2c(N3CCOCC3)c(=O)c2=O)CC1 (stereo not drawn)	-11.8% (inactive)	–
Cc1[nH]n(C(N)=S)c(=O)c1N=Nc1ccc(Cl)cc1Cl	-0.416% (inactive)	–
N#Cc1ccc(OCCN2C(=O)NC3(CCSC3)C2=O)cc1 (stereo not drawn)	-4.16% (inactive)	–
CCS(=O)(=O)Nc1cc(C(=O)N2C[C@@H](C)O[C@@H](C)C2)c2c(c1)nc(-c1ccccc1)n2C	-3.48% (inactive)	–
O=C(Nc1ccc(S(=O)(=O)Nc2nccs2)cc1)c1cccc(S(=O)(=O)N2CCOCC2)c1	15% (inactive)	–
CCN(Cc1cc2cc(C)ccc2[nH]c1=O)S(=O)(=O)c1ccccc1	-13% (inactive)	–
O=C1N=C(N2CCOCC2)S/C1=C\C=C/c1ccccc1	-25.6% (inactive)	–
CC(C)=CCN1CCN(Cc2cc3ccccc3[nH]2)CC1CCO (stereo not drawn)	–	inactive
CC(C)=CCC/C(C)=C/C(=O)O	1.48% (inactive)	–
COCC(C)N=CC1=C(O)CC(C)(C)CC1=O (stereo not drawn)	-10.1% (inactive)	–
CCCSc1nc2c(c(=O)n(C)c(=O)n2C)n1Cc1ccc(C)cc1	–	16.4 µM (active)
O=C(Nc1sc2c(c1-c1nc3ccccc3[nH]1)CCCC2)C1CC1	-0.787% (inactive)	–
COc1ccc(OC)c(/C=C/C(=O)OCC(=O)Nc2ccc3c(c2)OCCO3)c1	–	16.4 µM (active)
CC1(C(=O)O)CCCN(C(=O)/C=C/c2ccccc2)C1 (stereo not drawn)	4.02% (inactive)	–
Cc1ccc(-c2nnc(Nc3cccc(Br)c3)c3ccccc23)cc1S(=O)(=O)NCC1CCCO1 (stereo not drawn)	–	11.6 µM (active)
CC(=O)NCC(=O)N1CCC(n2nccc2NC(=O)CCCc2ccccc2)CC1	-7.46% (inactive)	–
COc1ccc(CNC(=O)COC(=O)CCS(=O)(=O)c2ccc(C)cc2)cc1OC	1.8% (inactive)	–
COc1ccc(-n2c(C)cc(C(=O)CN3C(=O)NC4(CCc5ccccc54)C3=O)c2C)cc1 (stereo not drawn)	–	18.4 µM (active)
O=C(O)c1ccn(COc2ccc(Br)cc2)n1	-11.4% (inactive)	–

Compound	activity change, negative = growth inhibition	Potency
CC(C)(C)n1nnnc1C(c1ccc(Cl)cc1)N1CCSCC1 (stereo not drawn)	-23% (inactive)	–
CCOc1ccc(NC(=O)N(CCC(C)C)C(C)c2ccco2)cc1 (stereo not drawn)	–	20.6 µM (active)
O=C(CCNc1n[nH]c(=O)[nH]c1=O)N/N=C\c1ccc(Br)cc1	0.678% (inactive)	–
O=C(CSc1ccc(-c2ccccn2)nn1)Nc1ccccc1	–	18.4 µM (active)
NC(=O)c1ccccc1N(Cc1ccccc1)S(=O)(=O)c1ccccc1	-24.2% (inactive)	–
Cc1cc(C(=O)N/N=C/c2ccccc2[N+](=O)[O-])c(C)o1	-20.6% (inactive)	–
CN(C)C1CN(Cc2cn(Cc3ccccc3)nn2)S(=O)(=O)C1 (stereo not drawn)	-19.1% (inactive)	–
CCOC(=O)C1CCCN(C(=O)Cn2ncc3c(C)n(Cc4ccc(F)cc4)c(C)c3c2=O)C1 (stereo not drawn)	–	16.4 µM (active)
CCN(C(=O)COC(=O)c1c(NC(C)=O)sc(C)c1C)C1CCS(=O)(=O)C1 (stereo not drawn)	-12.8% (inactive)	–
CC1(C)CC(=O)C=C(c2cccc3c2Oc2ccccc2S3)C1	-28% (inactive)	–
N#CCSc1nc(-c2ccccc2)nc2ccc(F)cc12	-14% (inactive)	–
COc1ccc(OC)c(C(=O)NC(CC(N)=O)c2ccc(N3CCC(N4CCCCC4)CC3)c([N+](=O)[O-])c2)c1 (stereo not drawn)	-0.645% (inactive)	–
CSc1nc(-c2ccccc2Cl)nc2c1Cc1c(CO)cnc(C)c1O2	–	18.4 µM (active)
Cc1cc(C)c(C#N)c(SCS(=O)c2ccc(C(C)(C)C)cc2)n1 (stereo not drawn)	-24.8% (inactive)	–
COc1ccc(-c2c(C#N)cnc(C)c2C)c(O)c1OC	-27.4% (inactive)	–
COc1ccc(CNC(=O)C2CCN(S(C)(=O)=O)CC2)cc1	0.741% (inactive)	–
COc1cccc(N2CC(NS(=O)(=O)c3cccs3)CC2=O)c1 (stereo not drawn)	-5.55% (inactive)	–
CN1CCN(S(=O)(=O)c2ccc3[nH]cc(C(=O)O)c(=O)c3c2)CC1	-1.96% (inactive)	–
Cc1ccc(S(=O)(=O)NCCC(c2ccccc2)c2ccccc2)cc1C(=O)O	–	inactive
O=C(COC(=O)/C=C/c1nc2ccccc2s1)Nc1ccccc1Oc1ccccc1	-27% (inactive)	–
CCC(C)[C@H](NC(=O)N1c2ccccc2NC(=O)[C@@H]1C(C)C)C(=O)N[C@@H](Cc1ccccc1)C(=O)O (stereo partly drawn)	-4.99% (inactive)	–
CCc1nnc(NC(=O)CCC(=O)N2CCN(c3cc(C)ccc3C)CC2)s1	-7.76% (inactive)	–
COc1ccc(CN2C(=O)C(CC(=O)NC3CCCCC3)CC(C(=O)N3CCOCC3)=C2C)cc1 (stereo not drawn)	-5.23% (inactive)	–
COc1ccccc1NC(=O)C1=C(C)NC(=O)NC1c1ccc(C)s1 (stereo not drawn)	-13.6% (inactive)	–
CN[C@@H]1[C@H](O[C@H]2[C@H](O[C@H]3[C@H](O)[C@@H](O)[C@H](N=C(N)N)[C@@H](O)[C@@H]3N=C(N)N)O[C@@H](C)[C@]2(O)CO)O[C@@H](CO)[C@H](O)[C@H]1O	-5.68% (inactive)	–
COc1ccc(C(=O)CSc2nnc(-c3ccco3)o2)cc1	-17.3% (inactive)	–

Compound	activity change, negative = growth inhibition	Potency
CCOn1c(=O)c(=O)n(O)c2ccccc21	6.1% (inactive)	–
COc1cccc(CN2C(=O)CCC2(C)C(=O)NC2CCCCCC2)c1 (stereo not drawn)	-15.5% (inactive)	–
O=C(COC(=O)c1ncc(Cl)c(Cl)c1Cl)NC1CCS(=O)(=O)C1 (stereo not drawn)	0.826% (inactive)	–
CCOc1ccc(-c2n[nH]c(=S)n2/N=C/c2cc3c(cc2[N+](=O)[O-])OCO3)cc1	-20.6% (inactive)	–
CNc1nc(=O)n(C2CCCO2)cc1C (stereo not drawn)	-0.128% (inactive)	–
N#CCCN(C(=O)COC(=O)C1CCN(c2ccc(C(F)(F)F)cn2)CC1)c1ccc(F)cc1	-13.5% (inactive)	–
CN1CCN(C2(CNC(=O)COc3ccc(C(C)(C)C)cc3)CCCCC2)CC1	–	18.4 µM (active)
COc1ccc2ccccc2c1CNCc1ccccn1	-28.3% (inactive)	–
CCC(C)[C@H]1COCCS(=O)(=O)N1Cc1ccc(C)cc1 (stereo partly drawn)	-25% (inactive)	–
O=S(=O)(NCC1CCCO1)c1cnc(Cl)c(Cl)c1 (stereo not drawn)	-0.359% (inactive)	–
Cc1c(C(=O)N2CCCC2)oc2c1-c1nn(CC(=O)NCc3ccc(OC(C)C)cc3)cc1CC2	–	20.6 µM (active)
CN(CC(=O)Nc1ccccc1F)CC(=O)Nc1ccccc1Br	-24.5% (inactive)	–
CCC1CCCCN1C(=S)Nc1ccc(C(C)=O)cc1 (stereo not drawn)	-28% (inactive)	–
COc1ccc(C2c3ccc(O)cc3Oc3ncn(CCCO)c(=N)c32)cc1OC (stereo not drawn)	7.05% (inactive)	–
Cc1cccc(-c2nc(SCC(=O)Nc3cc(C)on3)c3c(=O)n(C)c(=O)n(C)c3n2)c1	2.45% (inactive)	–
COc1ccccc1NC(=O)c1cc(Cl)nc2ccccc12	4.16% (inactive)	–
Cc1cnc(NC(=O)CSc2nnc(-c3ccccc3)n2Cc2ccccc2)s1	-22.3% (inactive)	–
COc1ccc2[nH]c(=O)c(CN(Cc3cccnc3)S(=O)(=O)c3ccccc3F)cc2c1	–	18.4 µM (active)
CCN(c1ncnc2c1cnn2-c1ccc(C)cc1)C1CCCCC1	7.61% (inactive)	–
COc1ccc(-c2[nH]nc3c2C(c2ccncc2)C(C#N)=C(N)O3)cc1 (stereo not drawn)	-26.7% (inactive)	–
Cc1nc2ccc(S(=O)(=O)NC(C(=O)NCc3ccccc3Cl)C(C)C)cc2s1 (stereo not drawn)	-0.153% (inactive)	–
CNN/C(N=Cc1ccc([N+](=O)[O-])s1)=N\S(=O)(=O)c1cc(C)c(Cl)cc1SCc1ccccc1	–	1.3 µM (active)
CCCCCn1c(CCCNC(=O)c2ccccc2OC)nc2ccccc21	–	18.4 µM (active)
Cc1ccc(CN2COc3cc(C)c4c(oc(=O)c5ccccc54)c3C2)cc1	-25.3% (inactive)	–
COC(=O)CSC1=C(C#N)C(c2ccccc2OC)C(C(=O)OC)C(=O)N1 (stereo not drawn)	-2.46% (inactive)	–

From PubChem BioAssay AID686978 (National Center for Advancing Translational Sciences (NCATS), 2013)
